A number with no mark means an inactive call.
The compounds below were run against COPS5 (UniProt Q92905) (assay: log2 ratio of Biotin-Ahx-Ub-VS probe labelling (fragment/DMSO); higher = less target engagement (more negative = stronger competition), active = hit call of the paper (q ≤ 0.05, log2 ratio ≤ -1)). Settings: compound concentration: 200 uM; treatment time: 3 h.
Protocol: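 Competitive ABPP in HEK293T cell lysate. Lysates were treated with each chloroacetamide fragment at 200 µM for 3 h, then with Biotin-Ahx-Ub-VS (0.5 µM, 1 h), NeutrAvidin-enriched and analysed by diaPASEF LC-MS/MS. Protein LFQ was median-normalised; average log2 ratio is fragment/DMSO from an unpaired t-test (n=3 treated, n=44 DMSO). Hits: q ≤ 0.05, log2 ratio ≤ -1, unique peptides ≥ 2.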

COPS5, sequence (Q92905 whole entry, looked up, the tested form may be a part): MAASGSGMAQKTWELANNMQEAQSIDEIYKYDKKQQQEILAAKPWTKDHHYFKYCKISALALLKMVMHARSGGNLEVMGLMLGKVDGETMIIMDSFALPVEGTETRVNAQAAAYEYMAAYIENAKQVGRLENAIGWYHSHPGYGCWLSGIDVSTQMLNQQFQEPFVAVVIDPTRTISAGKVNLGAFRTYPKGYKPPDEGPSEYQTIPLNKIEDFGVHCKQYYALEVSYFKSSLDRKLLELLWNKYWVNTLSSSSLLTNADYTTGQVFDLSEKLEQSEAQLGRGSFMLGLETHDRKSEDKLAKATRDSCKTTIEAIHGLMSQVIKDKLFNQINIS

| Structure (SMILES) | log2 ratio of Biotin-Ahx-Ub-VS probe labelling |
| --- | --- |
| CC(=O)C1CCCCN1C(=O)CCl (stereo not given) | -0.141 |
| Cc1c(C#N)c(NC(=O)CCl)n(Cc2ccco2)c1C | -0.146 |
| Cl.O=C(CCl)NCc1ccnc(Oc2ccccc2F)c1 | 0.031 |
| Cc1nc(CN2CCCN(C(=O)CCl)CC2)no1.Cl | -0.0569 |
| CN1c2ccccc2C(NC(=O)CCl)CS1(=O)=O (stereo not given) | 0.318 |
| O=C(CCl)N1CCN(c2nc3ccccc3o2)CC1 | -0.251 |
| CN1C(=O)c2ccc(NC(=O)CCl)cc2C1=O | -0.249 |
| O=C(CCl)NCCC1COCCO1 (stereo not given) | -0.0816 |
| CN(Cc1nc2ccccc2[nH]1)C(=O)CCl.Cl | -0.0146 |
| Cc1cccn2cc(CCNC(=O)CCl)nc12.Cl | -0.284 |
| Cc1ccc(CC(NC(=O)CCl)c2ccccn2)cc1.Cl (stereo not given) | -0.0198 |
| COc1cccc(CN(C)C(=O)CCl)c1 | 0.0731 |
| Cc1ccccc1OCC(=O)N1CCN(C(=O)CCl)CC1 | 0.104 |
| O=C(CCl)N1CCc2ccccc2C(O)C1 (stereo not given) | 0.0553 |
| O=C(CCl)N1CCC(c2noc3cc(F)ccc23)CC1 | 0.00234 |
| NC(=O)C1CCCN(C(=O)CCl)C1 (stereo not given) | 0.0012 |
| N#Cc1cnn(-c2ccccc2)c1NC(=O)CCl | -0.123 |
| Cc1ccc(CN(CCO)C(=O)CCl)cc1 | -0.141 |
| O=C(CCl)N1CCC(c2nc3ccccc3o2)CC1 | -0.0083 |
| NS(=O)(=O)c1ccc(Cl)c(NC(=O)CCl)c1 | 0.226 |

| Structure (SMILES) | log2 ratio of Biotin-Ahx-Ub-VS probe labelling |
| --- | --- |
| O=C(CCl)N1CCCCC12CCOCC2 | 0.0647 |
| Cc1conc1C1CN(C(=O)CCl)C1 | 0.0369 |
| Cc1ccc(N(C(=O)CCl)C2C=CS(=O)(=O)C2)cc1 (stereo not given) | -0.235 |
| Cc1cccc(C)c1NC(=O)CCl | 0.194 |
| O=C(CCl)N1CCC(c2ccn[nH]2)C1 (stereo not given) | 0.121 |
| COc1ccc(-c2csc(NC(=O)CCl)n2)cc1 | 0.189 |
| Cc1ccc2nnc(CNC(=O)CCl)n2c1 | -0.118 |
| O=C(CCl)N1CCc2sccc2C1 | -0.455 |
| Cl.Cn1ncc2c1CC(NC(=O)CCl)CC2 (stereo not given) | -0.0206 |
| O=C(CCl)Nc1cccc(C(=O)N2CCSCC2)c1 | -0.111 |
| O=C(CCl)NC1CCC2(CC1)OCCO2 | 0.176 |
| Cc1noc(N2CCN(C(=O)CCl)CC2)n1.Cl | -0.17 |
| CNC(=O)C1CCN(C(=O)CCl)CC1 | 0.16 |
| Cc1ccc(C)c(Oc2ccc(CNC(=O)CCl)cn2)c1.Cl | -0.0158 |
| Cl.O=C(CN1CCN(C(=O)CCl)CC1)Nc1ccc(F)cc1 | 0.0025 |
| CC(NC(=O)CCl)c1cnn(C2CC2)c1 (stereo not given) | -0.244 |
| Cc1cc(C2CCCN2C(=O)CCl)nn1C.Cl (stereo not given) | 0.0127 |
| O=C(CCl)N1CCC2(CCC(O)CC2)CC1 | 0.318 |
| Cl.O=C(CCl)NCCc1ncc(F)cc1F | 0.213 |
| O=C(CCl)Nc1nnc(CC(F)(F)F)o1 | 0.149 |
